Data published in PubChem BioAssay AID1159580 (chemical genetic matrix, 2015).
Several values for one entry are separate records, joined by “and”; a condition that tells them apart may be missing. Equal values may be shown once. Hit rate of the full screen: of about 5,500 compounds, about 2,000 (36%) were called active. About 18% were inconclusive and are not listed. No stated cut-off is given here; in the data, active means normalized growth mostly below about 0.91 (no sharp cut-off); inconclusive means no clear call, values can overlap the other calls; inactive means mostly above about 0.92. The list shows a part of the results.

Experiment: chemical genetic growth profiling, strain panel (AID 1159580);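 further: tested at 20 µM; growth read once vehicle control cultures reached saturation at 30 °C; 1 = growth at the plate median or of vehicle wells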
Details: S. cerevisiae deletion strains, growth OD

Measured: normalized growth

CC(C)NCC(O)c1ccc2ccccc2c1 (stereo not drawn)
inactive: locus YAL013W, strain DEP1, stronger effect = lower value 1.02 | locus YAL021C, strain ccr4, stronger effect = lower value 0.992 | locus YAL026C, strain drs2, stronger effect = lower value 1.01 | locus YAL030W, strain snc1, stronger effect = lower value 1 | locus YBL061C, strain skt5, stronger effect = lower value 0.998 | locus YBR009C, strain hhf1, stronger effect = lower value 0.985 | locus YBR021W, strain FUR4, stronger effect = lower value 1.02 | locus YBR023C, strain chs3, stronger effect = lower value 1 | locus YBR171W, strain sec66, stronger effect = lower value 1 | locus YBR229C, strain ROT2, stronger effect = lower value 1.01 | locus YBR231C, strain swc5, stronger effect = lower value 0.99 | locus YBR279W, strain paf1, stronger effect = lower value 0.998 | locus YCL011C, strain gbp2, stronger effect = lower value 1 | locus YCL016C, strain dcc1, stronger effect = lower value 1 | locus YCL029C, strain bik1, stronger effect = lower value 0.999 | locus YCL061C, strain MRC1, stronger effect = lower value 1.01 | locus YCL069W, strain vba3, stronger effect = lower value 1 | locus YCR088W, strain abp1, stronger effect = lower value 1.01 | locus YDL005C, strain med2, stronger effect = lower value 0.999 | locus YDL035C, strain GPR1, stronger effect = lower value 1.02 | locus YDL040C, strain nat1, stronger effect = lower value 0.987 | locus YDL074C, strain BRE1, stronger effect = lower value 1.04 | locus YDL101C, strain DUN1, stronger effect = lower value 1.01 | locus YDL134C, strain PPH21, stronger effect = lower value 1.02 | locus YDL185W, strain tfp1, stronger effect = lower value 1 | locus YDL192W, strain arf1, stronger effect = lower value 1 | locus YDR001C, strain nth1, stronger effect = lower value 1 | locus YDR069C, strain doa4, stronger effect = lower value 0.987 | locus YDR101C, strain arx1, stronger effect = lower value 1.01 | locus YDR137W, strain rgp1, stronger effect = lower value 0.987 | locus YDR159W, strain sac3, stronger effect = lower value 0.971 | locus YDR162C, strain NBP2, stronger effect = lower value 1.03 | locus YDR195W, strain ref2 0.966 | locus YDR297W, strain sur2, stronger effect = lower value 0.998 | locus YDR318W, strain mcm21, stronger effect = lower value 0.992 | locus YDR334W, strain swr1, stronger effect = lower value 1 | locus YDR335W, strain msn5, stronger effect = lower value 0.999 | locus YDR388W, stronger effect = lower value 0.994 | locus YDR392W, strain spt3, stronger effect = lower value 0.918 | locus YDR502C, strain sam2, stronger effect = lower value 0.995 | locus YEL003W, strain gim4, stronger effect = lower value 1.01 | locus YEL037C, strain rad23, stronger effect = lower value 1 | locus YEL061C, strain CIN8 (second series), stronger effect = lower value 0.996 | locus YEL061C, strain CIN8, stronger effect = lower value 1 | locus YER015W, strain faa2, stronger effect = lower value 0.992 | locus YER016W, strain bim1, stronger effect = lower value 0.997 | locus YER110C, stronger effect = lower value 0.994 | locus YER111C, strain swi4, stronger effect = lower value 1 | locus YER155C, strain BEM2 (second series), stronger effect = lower value 0.998 | locus YER155C, strain BEM2, stronger effect = lower value 1.01 | locus YER167W, strain BCK2, stronger effect = lower value 1.01 | locus YFR010W, strain ubp6, stronger effect = lower value 1 | locus YGL078C, strain dbp3, stronger effect = lower value 0.992 | locus YGL086W, strain mad1, stronger effect = lower value 1 | locus YGL167C, strain pmr1, stronger effect = lower value 1 | locus YGL173C, strain kem1, stronger effect = lower value 0.999 | locus YGL227W, strain vid30, stronger effect = lower value 0.992 | locus YGL240W, strain doc1, stronger effect = lower value 0.995 | locus YGL248W, strain PDE1, stronger effect = lower value 1.01 | locus YGL253W, strain hxk2, stronger effect = lower value 0.998 | locus YGR135W, strain pre9, stronger effect = lower value 0.983 | locus YGR252W, strain gcn5, stronger effect = lower value 0.973 | locus YHR013C, strain ard1, stronger effect = lower value 0.952 | locus YHR027C, strain rpn1, stronger effect = lower value 1 | locus YHR030C, strain SLT2, stronger effect = lower value 1.01 and 1.02 | locus YHR079C, strain IRE1 (second series), stronger effect = lower value 0.99 | locus YHR079C, strain IRE1, stronger effect = lower value 1.02 | locus YHR094C, strain hxt1, stronger effect = lower value 0.99 | locus YHR129C, strain ARP1, stronger effect = lower value 1.02 | locus YHR142W, strain chs7, stronger effect = lower value 1 | locus YHR200W, strain rpn10, stronger effect = lower value 0.994 | locus YIL066C, strain RNR3, stronger effect = lower value 1.02 | locus YIL073C, strain SPO22, stronger effect = lower value 1.01 | locus YIL125W, strain kgd1, stronger effect = lower value 0.999 | locus YIR030C, strain dcg1, stronger effect = lower value 0.998 | locus YJL092W, strain hpr5, stronger effect = lower value 1.01 | locus YJL095W, strain BCK1 (second series), stronger effect = lower value 0.999 | locus YJL095W, strain BCK1, stronger effect = lower value 1.02 and 1.03 | locus YJL115W, strain asf1, stronger effect = lower value 0.996 | locus YJL129C, strain trk1, stronger effect = lower value 1.01 | locus YJL134W, strain LCB3, stronger effect = lower value 1 | locus YJL154C, strain vps35, stronger effect = lower value 0.992 | locus YJL164C, strain tpk1, stronger effect = lower value 1 | locus YJL166W, strain qcr8, stronger effect = lower value 1 | locus YJL168C, strain set2, stronger effect = lower value 0.991 | locus YJL187C, strain SWE1 (second series), stronger effect = lower value 1.03 | locus YJL187C, strain SWE1, stronger effect = lower value 1 | locus YJR043C, strain POL32, stronger effect = lower value 1.05
